Measurements published in PubChem BioAssay (EPA / NIEHS).
Records with an inconclusive call do not appear. Active and inactive are the calls of the source. How the source made its calls, unless noted: active means hit-call score of the fitted dose curve at least 0.9, where 1 is the maximum; inconclusive means response in the unintended direction; inactive means score below 0.9.

Legend:
[1] = target: human Peroxisome Proliferator-activated Receptor delta (PPARd), PPARD (gene 5467) (UniProt Q03181); experiment: ATG_PPARd_TRANS: Attagene TRANS-FACTORIAL HepG2 Assay for human Peroxisome Proliferator-activated Receptor delta (PPARd) (AID 2283002)
Chain of human Peroxisome Proliferator-activated Receptor delta (PPARd), PPARD (gene 5467) (Q03181 whole entry, looked up, the tested form may be a part): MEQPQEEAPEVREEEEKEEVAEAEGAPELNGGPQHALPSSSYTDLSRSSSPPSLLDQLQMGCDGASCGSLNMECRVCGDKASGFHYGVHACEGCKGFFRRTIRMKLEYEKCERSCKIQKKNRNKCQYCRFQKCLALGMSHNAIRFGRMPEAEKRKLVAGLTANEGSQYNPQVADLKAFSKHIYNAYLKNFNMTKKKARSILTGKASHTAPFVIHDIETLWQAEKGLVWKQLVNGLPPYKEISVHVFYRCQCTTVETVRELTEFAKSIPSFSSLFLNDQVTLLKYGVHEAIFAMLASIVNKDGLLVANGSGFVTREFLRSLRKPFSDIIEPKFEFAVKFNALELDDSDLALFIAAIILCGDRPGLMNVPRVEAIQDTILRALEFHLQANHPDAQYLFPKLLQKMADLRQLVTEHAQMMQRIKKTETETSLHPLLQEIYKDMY
Procedure, shortened: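 HepG2 cells transiently transfected with GAL4-UAS multiplexed reporter units driven by exogenous chimeric NR-GAL4 proteins; 24 h compound exposure. Reporter mRNA measured by RT-PCR, 6-FAM primer extension, HpaI digestion and capillary electrophoresis; gain of signal fitted relative to DMSO.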

[2] = target: human Retinoic Acid Receptor beta (RARb), RARB (gene 5915) (UniProt P10826); experiment: ATG_RARb_TRANS: Attagene TRANS-FACTORIAL HepG2 Assay for human Retinoic Acid Receptor beta (AID 2283004)
Chain of human Retinoic Acid Receptor beta (RARb), RARB (gene 5915) (P10826 whole entry, looked up, the tested form may be a part): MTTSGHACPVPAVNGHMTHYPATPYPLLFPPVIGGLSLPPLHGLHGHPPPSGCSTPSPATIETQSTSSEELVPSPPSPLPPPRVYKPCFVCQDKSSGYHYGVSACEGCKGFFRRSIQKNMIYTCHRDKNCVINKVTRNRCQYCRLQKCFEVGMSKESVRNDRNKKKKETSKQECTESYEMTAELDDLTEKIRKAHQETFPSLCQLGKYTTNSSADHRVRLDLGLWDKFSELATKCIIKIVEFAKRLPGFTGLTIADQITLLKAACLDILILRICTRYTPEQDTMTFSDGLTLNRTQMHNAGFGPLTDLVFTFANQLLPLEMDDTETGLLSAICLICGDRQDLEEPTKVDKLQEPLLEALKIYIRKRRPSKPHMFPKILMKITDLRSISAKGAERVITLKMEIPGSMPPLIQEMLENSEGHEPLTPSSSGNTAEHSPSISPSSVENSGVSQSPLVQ
Procedure, shortened: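 HepG2 cells were transiently transfected with GAL4-UAS reporter units that report activity of exogenous chimeric NR-Gal4 proteins, then exposed to compound for 24 h. Reporter mRNA was quantified by RT-PCR with capillary electrophoresis fluorescence, as gain of signal over DMSO.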

[3] = target: Retinoic acid receptor alpha (Homo sapiens) (UniProt P10276); experiment: ATG_RARa_TRANS: Attagene TRANS-FACTORIAL HepG2 Assay for human Retinoic Acid Receptor alpha (RARa) (AID 2283005)
Chain of Retinoic acid receptor alpha (Homo sapiens) (P10276 whole entry, looked up, the tested form may be a part): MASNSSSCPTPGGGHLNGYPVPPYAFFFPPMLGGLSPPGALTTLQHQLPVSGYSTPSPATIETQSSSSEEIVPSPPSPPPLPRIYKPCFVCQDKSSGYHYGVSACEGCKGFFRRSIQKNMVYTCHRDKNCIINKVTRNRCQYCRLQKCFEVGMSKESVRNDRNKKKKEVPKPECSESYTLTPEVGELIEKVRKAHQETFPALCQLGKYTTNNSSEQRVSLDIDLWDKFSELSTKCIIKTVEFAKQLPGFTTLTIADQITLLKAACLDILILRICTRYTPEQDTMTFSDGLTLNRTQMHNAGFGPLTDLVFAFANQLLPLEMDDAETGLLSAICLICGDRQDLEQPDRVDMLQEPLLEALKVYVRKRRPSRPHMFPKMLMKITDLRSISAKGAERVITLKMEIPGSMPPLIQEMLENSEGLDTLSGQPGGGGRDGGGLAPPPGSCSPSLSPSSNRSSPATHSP
Procedure, shortened: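 HepG2 transiently transfected with multiplex GAL4-UAS reporter units including a human RARa–GAL4 chimera; 24 h compound exposure. Reporter mRNA quantified by RT-PCR, 6-FAM labeling and capillary electrophoresis; gain of signal versus DMSO.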

[4] = target: Peroxisome proliferator-activated receptor gamma (Homo sapiens) (UniProt P37231); experiment: ATG_PPARg_TRANS: Attagene TRANS-FACTORIAL HepG2 Assay for human Peroxisome Proliferator-activated Receptor-gamma (PPARg) (AID 2283007)
Chain of Peroxisome proliferator-activated receptor gamma (Homo sapiens) (P37231 whole entry, looked up, the tested form may be a part): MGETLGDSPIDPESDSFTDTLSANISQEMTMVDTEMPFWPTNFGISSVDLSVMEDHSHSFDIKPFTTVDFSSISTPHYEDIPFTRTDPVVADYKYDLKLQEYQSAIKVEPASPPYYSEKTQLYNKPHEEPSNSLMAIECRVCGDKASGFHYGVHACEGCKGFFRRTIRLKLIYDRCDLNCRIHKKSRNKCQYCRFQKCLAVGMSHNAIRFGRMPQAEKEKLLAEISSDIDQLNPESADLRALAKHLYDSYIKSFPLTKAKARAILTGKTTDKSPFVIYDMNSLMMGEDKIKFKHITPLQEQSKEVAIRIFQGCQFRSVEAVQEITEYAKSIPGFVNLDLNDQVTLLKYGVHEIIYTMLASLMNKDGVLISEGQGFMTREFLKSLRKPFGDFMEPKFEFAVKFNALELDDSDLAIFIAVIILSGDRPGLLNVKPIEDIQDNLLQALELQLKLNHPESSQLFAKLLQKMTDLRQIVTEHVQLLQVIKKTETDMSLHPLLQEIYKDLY
Procedure, shortened: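 Chimeric NR-Gal4 transactivation is measured in transiently transfected HepG2 cells by reporter mRNA induction at 24 h. Detection uses RT-PCR with fluorescent labelling and capillary electrophoresis; DMSO defines baseline.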

[5] = target: Nuclear receptor subfamily 1 group I member 2 (Homo sapiens) (UniProt O75469); experiment: ATG_PXR_TRANS: Attagene TRANS-FACTORIAL HepG2 Assay for human Pregnane X Receptor (PXR) (AID 2283008)
Chain of Nuclear receptor subfamily 1 group I member 2 (Homo sapiens) (O75469 whole entry, looked up, the tested form may be a part): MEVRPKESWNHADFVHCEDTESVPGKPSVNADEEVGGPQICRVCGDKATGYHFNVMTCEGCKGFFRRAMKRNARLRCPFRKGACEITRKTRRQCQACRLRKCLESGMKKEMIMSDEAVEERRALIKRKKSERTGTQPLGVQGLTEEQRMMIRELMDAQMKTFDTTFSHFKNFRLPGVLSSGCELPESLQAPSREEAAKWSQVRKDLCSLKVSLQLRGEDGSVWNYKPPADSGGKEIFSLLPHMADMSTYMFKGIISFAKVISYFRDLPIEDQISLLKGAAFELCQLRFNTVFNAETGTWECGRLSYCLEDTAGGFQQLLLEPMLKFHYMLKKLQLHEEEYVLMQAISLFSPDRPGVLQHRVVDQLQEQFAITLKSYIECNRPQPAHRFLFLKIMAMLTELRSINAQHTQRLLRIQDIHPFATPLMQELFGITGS
Procedure, shortened: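 HepG2 cells transiently transfected with GAL4-UAS reporter units and PXR-Gal4 chimera, exposed 24 h. Reporter mRNA quantified by RT-PCR, fluorescent labelling, HpaI digestion and capillary electrophoresis; gain of signal vs DMSO.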

[6] = target: human Retinoic Acid Receptor gamma (RARg), RARG (gene 5916) (UniProt P13631); experiment: ATG_RARg_TRANS: Attagene TRANS-FACTORIAL HepG2 Assay for human Retinoic Acid Receptor gamma (RARg) (AID 2283009);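 on AC50: AC50 is for reporter induction above DMSO meaning RARg activation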
Chain of human Retinoic Acid Receptor gamma (RARg), RARG (gene 5916) (P13631 whole entry, looked up, the tested form may be a part): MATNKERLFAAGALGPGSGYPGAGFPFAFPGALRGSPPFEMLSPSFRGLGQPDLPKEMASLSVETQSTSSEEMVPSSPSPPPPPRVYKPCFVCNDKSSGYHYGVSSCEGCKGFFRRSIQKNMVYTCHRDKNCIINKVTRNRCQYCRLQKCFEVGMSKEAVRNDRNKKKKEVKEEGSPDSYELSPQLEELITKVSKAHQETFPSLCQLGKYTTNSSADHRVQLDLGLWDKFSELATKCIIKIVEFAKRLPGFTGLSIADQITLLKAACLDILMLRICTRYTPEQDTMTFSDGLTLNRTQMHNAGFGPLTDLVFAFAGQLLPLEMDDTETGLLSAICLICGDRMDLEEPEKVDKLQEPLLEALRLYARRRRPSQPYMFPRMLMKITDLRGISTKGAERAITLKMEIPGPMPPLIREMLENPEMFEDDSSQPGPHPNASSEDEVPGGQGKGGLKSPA
Procedure, shortened: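 HepG2 transiently transfected with GAL4-UAS reporter units and chimeric NR-Gal4 constructs; 24 h compound exposure. Reporter mRNA quantified by RT-PCR, FAM labeling, HpaI digestion and capillary electrophoresis; gain-of-signal versus DMSO.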

[7] = target: human RAR-related Orphan Receptor beta (RORb), RORB (gene 6096) (UniProt Q92753); experiment: ATG_RORb_TRANS: Attagene TRANS-FACTORIAL HepG2 Assay for human RAR-related Orphan Receptor beta (RORb) (AID 2283010)
Chain of human RAR-related Orphan Receptor beta (RORb), RORB (gene 6096) (Q92753 whole entry, looked up, the tested form may be a part): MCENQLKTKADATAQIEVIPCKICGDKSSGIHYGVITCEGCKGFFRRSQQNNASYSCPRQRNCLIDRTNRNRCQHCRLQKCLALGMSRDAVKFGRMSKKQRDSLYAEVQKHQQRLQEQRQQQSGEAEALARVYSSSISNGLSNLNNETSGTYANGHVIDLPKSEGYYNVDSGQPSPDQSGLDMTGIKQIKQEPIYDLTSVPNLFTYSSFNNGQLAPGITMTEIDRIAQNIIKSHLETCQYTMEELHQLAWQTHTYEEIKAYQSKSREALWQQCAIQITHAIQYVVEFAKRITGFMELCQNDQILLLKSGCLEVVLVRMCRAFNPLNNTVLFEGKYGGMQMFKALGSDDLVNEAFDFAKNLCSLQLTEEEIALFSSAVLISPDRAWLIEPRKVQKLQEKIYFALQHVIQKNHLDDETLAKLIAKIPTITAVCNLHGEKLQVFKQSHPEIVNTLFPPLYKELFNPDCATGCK
Procedure, shortened: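 HepG2 cells transiently transfected with GAL4-UAS reporter units expressing chimeric NR-Gal4 protein; reporter mRNA measured 24 h after dosing by RT-PCR, 6-FAM labelling and capillary electrophoresis. Gain-of-signal fitted relative to DMSO baseline.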

[8] = target: Retinoic acid receptor RXR-alpha (Homo sapiens) (UniProt P19793); experiment: ATG_RXRa_TRANS: Attagene TRANS-FACTORIAL HepG2 Assay for human Retinoid X Receptor alpha (RXRa) (AID 2283012)
Chain of Retinoic acid receptor RXR-alpha (Homo sapiens) (P19793 whole entry, looked up, the tested form may be a part): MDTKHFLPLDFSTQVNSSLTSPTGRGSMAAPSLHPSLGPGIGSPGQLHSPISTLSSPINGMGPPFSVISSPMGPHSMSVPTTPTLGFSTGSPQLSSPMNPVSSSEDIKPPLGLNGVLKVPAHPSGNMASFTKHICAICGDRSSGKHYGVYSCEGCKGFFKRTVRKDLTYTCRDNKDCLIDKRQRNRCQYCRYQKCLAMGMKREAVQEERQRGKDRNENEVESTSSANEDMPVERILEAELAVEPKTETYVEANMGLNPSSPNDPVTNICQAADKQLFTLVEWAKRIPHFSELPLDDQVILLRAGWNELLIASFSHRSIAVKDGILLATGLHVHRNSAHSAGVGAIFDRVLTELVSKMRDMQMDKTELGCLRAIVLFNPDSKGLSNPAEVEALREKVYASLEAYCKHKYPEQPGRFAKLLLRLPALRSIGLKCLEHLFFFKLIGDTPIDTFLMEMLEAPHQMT
Procedure, shortened: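 HepG2 cells transiently transfected with GAL4-UAS reporter units and chimeric RXRa-Gal4 protein, treated 24 h. Reporter mRNA measured by RT-PCR, fluorescent labelling, HpaI digestion and capillary electrophoresis. Induction fitted against DMSO.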

[9] = read-out: Intercellular Adhesion Molecule 1 (ICAM1), ICAM1 (gene 3383); experiment: BSK_3C_ICAM1: BioMAP Diversity Plus: 3C Assay for Intercellular Adhesion Molecule 1 (ICAM1) Biomarker Activity (AID 2283003; active means hit-call score of the fitted dose curve at least 0.9, where 1 is the maximum; inactive means score below 0.9); details: primary human endothelial cells (HUVEC); actives raise or lower the signal
Procedure, shortened: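 HUVEC primary cells stimulated under 3C conditions; ICAM1 measured by ELISA 24 h after compound dosing. Curves fitted bidirectionally against the DMSO baseline. Overt cytotoxicity checked by SRB staining of parallel cultures.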

[10] = target: human RAR-related Orphan Receptor gamma (RORg), RORC (gene 6097) (UniProt P51449); experiment: ATG_RORg_TRANS: Attagene TRANS-FACTORIAL HepG2 Assay for human RAR-related Orphan Receptor gamma (RORg) (AID 2283011)
Chain of human RAR-related Orphan Receptor gamma (RORg), RORC (gene 6097) (P51449 whole entry, looked up, the tested form may be a part): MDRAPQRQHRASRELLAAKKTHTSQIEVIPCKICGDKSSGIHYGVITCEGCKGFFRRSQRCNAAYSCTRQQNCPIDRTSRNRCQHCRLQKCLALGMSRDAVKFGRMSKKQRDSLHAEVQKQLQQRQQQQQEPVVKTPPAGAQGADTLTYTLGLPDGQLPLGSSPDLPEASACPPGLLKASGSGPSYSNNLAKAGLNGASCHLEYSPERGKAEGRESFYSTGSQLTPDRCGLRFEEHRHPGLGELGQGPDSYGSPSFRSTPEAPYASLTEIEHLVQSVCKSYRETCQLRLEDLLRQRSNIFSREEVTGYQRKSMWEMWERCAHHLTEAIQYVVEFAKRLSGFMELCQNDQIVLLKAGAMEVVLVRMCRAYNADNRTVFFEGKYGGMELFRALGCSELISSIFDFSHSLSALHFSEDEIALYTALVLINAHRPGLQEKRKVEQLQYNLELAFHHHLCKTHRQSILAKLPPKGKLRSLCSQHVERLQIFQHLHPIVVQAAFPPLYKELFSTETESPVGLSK
Procedure, shortened: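 HepG2 cells transiently transfected with GAL4-UAS reporter units and chimeric RORg-Gal4 construct; after 24 h chemical exposure, reporter mRNA measured by RT-PCR with fluorescent capillary electrophoresis, gain of signal fitted against DMSO.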

Measured: AC50

CCCCCCOc1cc(C)c(O)c(C)c1C
inactive: [1] | [2] | [3] | [5] | [6]
active: [4] 11.1 µM

CCCC(C)CCC(C)=O (stereo not drawn)
not listed: [8] | [9] | [10]
inactive: all other assays above

Cc1cnc(NC(=O)C2=C(O)c3ccccc3S(=O)(=O)N2C)s1
inactive: [1] | [2] | [6] | [7] | [8]
active: [4] 40.4 µM

CC(=O)Nc1ccc2c(c1)Cc1cc(NC(C)=O)ccc1-2
inactive: [1]

CCCCC/C=C\C/C=C\CCCCCCCC(=O)OC
inactive: [10] | [8]
active: [1] 100 µM | [9] 32.7 µM | [4] 4.68 µM | [5] 47.6 µM

CN(C)CCCN(C)C
not listed: [6] | [9] | [10]
inactive: all other assays above

OC1CCCCCCCCCCC1
active: [5] 8.87 µM
inactive: [1] | [2] | [4] | [6] | [8]

COCc1c(C(C)C)nc(C(C)C)c(/C=C/[C@@H](O)C[C@@H](O)CC(=O)O)c1-c1ccc(F)cc1
inactive: [1] | [9] | [8]
active: [4] 12.8 µM | [5] 1.76 µM

C/C=C\C/C=C/CCCCCCCCOC(C)=O
active: [4] 8.89 µM | [5] 40.8 µM
inactive: [1] | [9] | [7] | [8]

C#CC1(O)CC[C@H]2[C@@H]3CCC4=CCCC[C@@H]4[C@H]3CC[C@@]21C (stereo partly drawn)
active: [9] 10.7 µM
not listed: [5] | [7] | [10]
inactive: all other assays above

CCCNC(=O)NS(=O)(=O)c1ccc(Cl)cc1
not listed: [9]
inactive: all other assays above

COCC(C)N (stereo not drawn)
inactive: [1] | [2] | [4] | [5] | [8]

C=C[Si](OC(C)=O)(OC(C)=O)OC(C)=O
inactive: [1] | [9] | [3] | [6] | [7]
active: [5] 4.82 µM

CCCCCCCCCCCCCCCC[N+](C)(C)CC
active: [9] 3.44 µM | [4] 15.6 µM | [6] 19.6 µM
inactive: [1] | [2] | [8]

C=CC=CC=CCCCCC
active: [4] 6.66 µM | [5] 6.77 µM
inactive: [1] | [9] | [7]

CC(C)(c1cc(Br)c(OCCO)c(Br)c1)c1cc(Br)c(OCCO)c(Br)c1
active: [9] 28 µM | [4] 2.78 µM | [6] 0.454 µM | [8] 81 µM
inactive: [1] | [2] | [3]

CNC(=S)NN
not listed: [4] | [5] | [9]
inactive: all other assays above

C=CCOCC(O)CCl (stereo not drawn)
active: [5] 47.2 µM
not listed: [3]
inactive: all other assays above

CCCCC(CC)COC(=O)c1ccccc1O (stereo not drawn)
not listed: [6] | [10]
inactive: all other assays above

COc1ccc(NC(C)=O)cc1N
inactive: [1]

CCCCCCCCCCCCCCCC(=O)OCC
inactive: [1] | [2] | [3] | [5] | [6] | [8]

O=C(c1ccc(O)cc1)c1ccc(O)cc1O
active: [4] 35.3 µM
inactive: [1] | [9] | [7] | [8]

Nc1ccc2cc3ccccc3cc2c1
inactive: [1] | [2] | [6] | [7] | [8]
active: [4] 26.8 µM

CC(C)c1ccc2c(C(C)C)cc(C(C)C)c(S(=O)(=O)O)c2c1
active: [4] 25.1 µM | [5] 1.23 µM
inactive: [1] | [2] | [7] | [8]

c1ccc(-c2ccccn2)nc1
inactive: [1] | [9] | [4] | [5] | [6] | [8]

S=C(NC1CCCCC1)NC1CCCCC1
inactive: [1] | [9] | [4] | [6]

O=C(Cl)c1cc(C(=O)Cl)cc(C(=O)Cl)c1
inactive: [1] | [4] | [8]
active: [9] 12.7 µM

CCO[Si](C)(OCC)OCC
inactive: [1] | [9] | [5] | [7]

CCCCC(CC)COC(=O)c1ccccc1 (stereo not drawn)
inactive: [1] | [2] | [4] | [5] | [7] | [8]

Nc1ccc(N)c(Cl)c1
inactive: [9] | [6]
active: [1] 68 µM | [5] 4.08 µM

CCOc1nc(F)cc2nc(S(=O)(=O)Nc3c(Cl)cccc3C(=O)OC)nn12
active: [4] 46.2 µM | [5] 7.06 µM
not listed: [3] | [7]
inactive: all other assays above

C=CC(C)(CCC=C(C)C)OC(=O)C(C)C (stereo not drawn)
inactive: [1] | [2] | [4] | [6] | [8]
active: [5] 27.4 µM

Cc1ccc(C(C)c2ccc(C)c(C)c2)cc1C
inactive: [1] | [2] | [7] | [8]
active: [4] 30.9 µM | [5] 2.91 µM

CCO[Si](CCCN=C=O)(OCC)OCC
not listed: [3] | [7] | [10]
inactive: all other assays above
